The campaign covered roughly 16,000 compounds. About 4,000 (25%) were called active. Inconclusive results (about 26%) are left out. Only a sample is shown. Values without a mark were called inactive. The call rests on the fitted dose curve; in most records, active means well fitted curve in the direction sought with a large enough effect; inconclusive means small, poorly fitted or top-dose-only effect, or effect the other way; inactive means no such curve, though single readings can be large or run the other way.
What follows are molecules tested against Cytochrome P450 2C9 (Homo sapiens) (UniProt P11712) (assay: Cytochrome panel assay with activity outcomes). Details: recombinant CYP, pro-luciferin dealkylation, luminescence, p450-cyp2c9; series mostly up to 57.1 µM; activity, negative = inhibition: at the top concentration.
On the % scale 0 is the no-effect control and ±100 the full control effect.

Chain of Cytochrome P450 2C9 (Homo sapiens) (P11712 whole entry, looked up): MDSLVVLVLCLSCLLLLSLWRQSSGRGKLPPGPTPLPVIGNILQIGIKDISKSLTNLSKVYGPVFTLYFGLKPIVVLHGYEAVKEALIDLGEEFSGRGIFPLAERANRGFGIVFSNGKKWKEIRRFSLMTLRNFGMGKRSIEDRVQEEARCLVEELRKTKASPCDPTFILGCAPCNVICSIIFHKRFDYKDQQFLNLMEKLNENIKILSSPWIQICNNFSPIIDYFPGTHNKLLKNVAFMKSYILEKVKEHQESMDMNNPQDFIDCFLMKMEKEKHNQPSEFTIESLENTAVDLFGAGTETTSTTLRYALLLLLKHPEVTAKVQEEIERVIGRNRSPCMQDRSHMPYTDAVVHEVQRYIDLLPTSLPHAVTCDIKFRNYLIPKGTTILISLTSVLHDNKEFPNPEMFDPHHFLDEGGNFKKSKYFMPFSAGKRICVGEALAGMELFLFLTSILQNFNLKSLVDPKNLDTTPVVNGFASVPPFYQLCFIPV

SMILES	activity, negative = inhibition	AC50
CCCCCCCCCCCCCCCCCCOC[C@@H](COP(=O)([O-])OCC[N+](C)(C)C)OC	11.6%	
CN(C)C(=N)N=C(N)N	-10% [at 25.6 µM]	
COc1ccc(/C=N/n2c(-c3cccs3)n[nH]c2=S)cc1		2.24 µM (active)
CC(=O)C[C@H](O)[C@@H](NC(=O)OC(C)(C)C)C(C)C	-4.41% [at 11.4 µM]	
COc1ccccc1CN1CCC2(CC1)CCN(C(=O)c1c(C)noc1C)CC2	-3.96%	
CC(=O)OCCCN1c2ccccc2Nc2nnc(-c3ccccc3)cc21		1.78 µM (active)
Cc1ccc(CSc2nnc3c(n2)OC2(Nc4ccccc4-3)C(=O)Nc3ccc(F)cc32)cc1 (centres undefined)		8.91 µM (active)
CC[C@H](C)[C@@H]1O[C@]2(CC[C@@H]1C)C[C@H]1C[C@H](CC=C(C)[C@@H](O[C@@H]3C[C@H](OC)[C@H](O[C@@H]4C[C@H](OC)[C@H](O)[C@H](C)O4)[C@H](C)O3)[C@@H](C)C=CC=C3CO[C@@H]4[C@@H](O)C(C)=C[C@@H](C(=O)O1)[C@]34O)O2	-8.8% [at 25.6 µM]	
N=c1ccn2c(n1)O[C@H]1[C@@H](OP(=O)(O)O)[C@H](CO)O[C@H]12	5.28% [at 11.4 µM]	
O=C(NC1CCCCC1)C(c1ccccc1)N1CCOCC1 (centres undefined)	-9.73%	
CC(=O)N1CCC2(CCCN(C(=O)Nc3cccc(F)c3)C2)CC1		inactive
O=C(CCc1ccc(S(=O)(=O)NC2CCCCC2)cc1)N(Cc1ccccc1)Cc1ccccc1		1 µM (active)
CCOC(OCC)P(=O)(O)CCCNCc1ccc(Cl)c(Cl)c1	6.63%	
CCc1ccc(C2=Nn3c(nnc3-c3cccs3)SC2)cc1		7.08 µM (active)
CC[C@@H]1CC(=O)N(SC[C@H](N)C(=O)O)C1=O	10.2% [at 11.4 µM]	
COc1ccc(C(=O)N2CCC[C@@]3(CCN(C(=O)Nc4ccccc4)C3)C2)cc1	-9.88%	
Cc1ccccc1-c1ccc2ncnc(NC3CC3)c2c1	19.9% [at 2.29 µM]	
CC(C)CN1CCC2(CC1)CCN(S(=O)(=O)c1ccccc1)CC2	2.64%	
C[C@H](C(=O)O)c1cccc(Oc2ccccc2)c1		inactive
COc1cccc(C(=O)n2c(SC)nc3cc4c(cc32)OCCO4)c1		20 µM (active)
O=S(=O)(/N=C(\Sc1ccccc1)c1ccccc1)c1ccc(Cl)cc1		3.98 µM (active)
COc1ccc(/C=C(/C#N)C(=O)Nc2cc(C)ccc2C)cc1C(=O)O	6.97%	
CN(Cc1ccco1)c1ncncc1-c1cccnc1	10.8% [at 2.29 µM]	
COc1ccc(CCNc2cc(-c3ccccc3)nc3ncnn23)cc1		5.62 µM (active)

SMILES	activity, negative = inhibition	AC50
c1ccc2cc(NCNc3ccc4ccccc4c3)ccc2c1		3.98 µM (active)
COc1cccc(NC(=O)CSc2nnc(CN3CCOCC3)n2C)c1	-27.8%	
O=C(/C=C/c1cccnc1)c1ccc(NC(=O)c2cccc(Br)c2)cc1		4.47 µM (active)
COc1cccc(Cn2c(=O)cnc3cnc(OC)nc32)c1	-12.8%	
CC1CCN(c2cc(N3CCC(C)CC3)c([N+](=O)[O-])cc2/C=C(\C#N)c2nn(-c3ccccc3)c(N)c2C#N)CC1		0.224 µM (active)
Cc1ccc(-c2nn(-c3ccccc3)cc2/C=N/NS(=O)(=O)c2ccccc2)cc1		7.94 µM (active)
O=C(O)C1CCCCC1C(=O)Nc1ccccc1Cl (centres undefined)	-11.3%	
COc1cccc(Cn2c(=O)c(-c3cccs3)nc3cnc(OC)nc32)c1		3.16 µM (active)
CCN1CCc2c(sc(NC(=S)NC(=O)c3ccccc3)c2C#N)C1	-29.2%	
COc1ccc(C(=O)N2CC3(CC(c4cccc([N+](=O)[O-])c4)=NO3)C[C@H]2C(=O)NCC(N)=O)cc1 (some centres undefined)	-29.6%	
COc1ccccc1NC(=O)Nc1nc(-c2cccnc2)nc2ccccc12		inactive
COC(=O)N1CCC2(CCN(C(=O)Nc3ccc(OC)cc3)CC2)CC1	-9.69%	
Cc1ccc(/C(N)=N/OC(=O)Cc2cccs2)cc1		7.08 µM (active)
CO[C@H]1COC(=O)C/C=C\[C@@H](C)[C@H](OC)COC(=O)CCC[C@@H]1C	9.38% [at 11.4 µM]	
CCOC(=O)c1c(-c2ccccc2)cn2ccccc12		3.55 µM (active)
CN(C)CC(C)(C)CN1c2ccccc2Sc2ccccc21	-2.35% [at 11.4 µM]	
N=C(N)SCCN		inactive
CCCCOc1ccc(C(=O)CCN2CCCCC2)cc1		2.51 µM (active)
O=C(Nc1cccc(F)c1)N1CCC2(CC1)CCN(C(=O)c1csnn1)CC2	-10.3%	
C[C@H]1CC(C)(C)C[C@@](OCCN2CCCCC2)(c2ccccc2)C1	5.46% [at 11.4 µM]	
N#Cc1cccc(-c2nc(NCCN3CCOCC3)c3ccccc3n2)c1	5.64% [at 2.29 µM]	
O=C(CSc1nc2ccccc2c(=O)n1Cc1ccccc1)NCc1ccco1	-22.6%	
COc1cccc(Nc2ncc3nc(-c4ccc(Cl)cc4)c(=O)n(CCC#N)c3n2)c1	3.96%	
CCn1c(=O)cc(SCC(=O)N2CCN(C(=O)c3ccco3)CC2)c2ccccc21	2.34%	

SMILES	activity, negative = inhibition	AC50
CCN(CC)C[C@@H](O)CN1CCCCc2nc(C)c(C)cc21	-1.31% [at 11.4 µM]	
O=C(Nc1ccccc1)N1CCCC(c2nc(-c3ccc(F)cc3)no2)C1 (centres undefined)		14.1 µM (active)
CCS(=O)(=O)N1CCC(C(=O)NCc2ccc(F)cc2Cl)CC1	21.2%	
Oc1ccc([C@@H]2CNCc3sccc32)cc1O	-16.1%	
Cc1c2cnccc2c(C)c2c1c1ccccc1n2CCOC(=O)c1ccccc1		3.16 µM (active)
Cc1cnc(CNc2ccnc(-c3ccccc3C)n2)cn1	11.5% [at 2.29 µM]	
O=C(CC(c1ccccc1)c1ccccc1)NCC1CCCO1 (centres undefined)		20 µM (active)
CC(=O)N(CC(O)CN(C(C)=O)c1c(I)c(C(=O)NC[C@@H](O)CO)c(I)c(C(=O)NC[C@@H](O)CO)c1I)c1c(I)c(C(=O)NC[C@@H](O)CO)c(I)c(C(=O)NC[C@@H](O)CO)c1I	17.2% [at 25.6 µM]	
O=C(Nc1ccccc1)N1CC2(CCN(C(=O)c3cnccn3)CC2)C1	9.15%	
CN(C)c1ncc2nc(-c3cc(F)cc(F)c3)c(=O)n(C[C@H]3CCCO3)c2n1	19.4%	
O=c1[nH]c(SCc2ccccc2[N+](=O)[O-])nc2nc[nH]c12	11.4% [at 11.4 µM]	
O=C(NCc1ccccc1)c1cccc(COc2cccc(Cl)c2)c1		17.8 µM (active)
Cc1cc(F)ccc1S(=O)(=O)Nc1ccccc1C(=O)Nc1ccccc1N1CCOCC1		0.447 µM (active)
O=C(NCC1CCC(C(=O)O)CC1)OCc1ccccc1 (centres undefined)	1.84%	
COc1ccc(C(OCCN2CCC[C@@H](C(=O)O)C2)(c2ccc(OC)cc2)c2ccc(OC)cc2)cc1	14.7%	
Cc1nc2cnc(N(C)C)nc2n(-c2ccccc2)c1=O	6.91%	
O=C(Nc1ccc2c(c1)OCCO2)C1CCN(C(=O)c2ccccc2)CC1	-40.1%	
O=S(=O)(c1cnccc1N1CCN(CCO)CC1)N1CCCC1	8.09% [at 11.4 µM]	
COCC(=O)N1CCC[C@@]2(CCN(C(=O)Nc3cccc(F)c3)C2)C1	3.07%	
Cc1ccc(-c2ccc(/C=N/N3C(=O)C4C5C=CC(C6CC56)C4C3=O)o2)c([N+](=O)[O-])c1 (centres undefined)		5.01 µM (active)
Cc1cnc2cc(Cl)ccc2c1SCC(=O)O	3.69% [at 11.4 µM]	
COc1ccc(NC(=O)CC#N)cc1OC	-4.95%	
FC(F)(F)c1cc(CN2CC3(CCNCC3)C2)cc(C(F)(F)F)c1	17.3%	
C[n+]1ccc(/C=C/c2ccc(Br)cc2)cc1	-1.18%	

SMILES	activity, negative = inhibition	AC50
COC(=O)[C@@]1(Cc2ccc(F)cc2)[C@H]2c3cc(C(=O)N(C)C)n(Cc4ccc(C)o4)c3C[C@H]2CN1C(=O)c1ccccc1		10 µM (active)
CC(C)(C)c1cc2cccnc2n1Cc1cccc(F)c1	-28%	
COCCn1c(=O)c(-c2ccc(Cl)cc2)nc2cnc(N(C)C)nc21	-16%	
COc1ccc(-c2nnn(CC(=O)NCCc3c[nH]c4ccccc34)n2)cc1OC		4.47 µM (active)
CC(C)Oc1ccc(C(=O)Nc2ccc(NC(=O)c3ccco3)c(Cl)c2)cc1		14.1 µM (active)
O=C(NCc1ccccc1)C12CN(Cc3ccccc3)CC1C(c1cccc([N+](=O)[O-])c1)=NO2 (centres undefined)		7.94 µM (active)
Cc1cnc(CNc2cc(-c3ccccc3Cl)ncn2)cn1	8.89% [at 2.29 µM]	
O=C1c2ccccc2-c2ccc(N(Cc3ccc(Br)cc3)Cc3ccc(Br)cc3)cc21	-1.26% [at 11.4 µM]	
COc1ccc(C(Cl)=C(c2ccc(OC)cc2)c2ccc(OC)cc2)cc1	12.9% [at 25.6 µM]	
COc1ccccc1CNc1cc(-c2cccc(C#N)c2)ncn1	8.28% [at 2.29 µM]	
Cc1cc(N(CN2CCCC2=O)C(=O)c2ccc(F)cc2)no1	20.9%	
O=C(Oc1ccc2c(c1)CN(Cc1ccccc1)CO2)c1ccccc1	-0.387% [at 11.4 µM]	
O=C(Nc1ccn(Cc2ccccc2F)n1)c1ccc(COc2cc(Cl)ccc2Cl)o1		0.447 µM (active)
O=C1[C@H]2[C@H]3[C@H](O)[C@H](O)C/C(=N/OC[C@@H](O)COCc4ccco4)[C@@H]3CC[C@@H]2C(=O)N1Cc1ccc2c(c1)OCO2	3.23% [at 11.4 µM]	
CCCC(=O)Nc1ccc(C(=O)NNC(=S)NC(=O)c2cccs2)cc1		20 µM (active)
Cc1ccc(NC(=S)NC2CCCC2)cc1	-11.4%	
COc1ccc(C(=O)NC2(C(F)(F)F)C(=O)Nc3c2c(=O)[nH]c(=O)n3CCc2ccc(OC)c(OC)c2)cc1 (centres undefined)	-20.4%	
Cc1nc2cnc(N3CCN(C)CC3)nc2n(Cc2cccs2)c1=O	10.7%	
Cc1ccc(C(=O)c2cn[nH]c2-c2cc(Cl)ccc2O)cc1		2.24 µM (active)
CN1c2ccccc2Oc2c(c(=O)n(C)c(=O)n2C)C1c1cccc([N+](=O)[O-])c1 (centres undefined)		4.47 µM (active)
Cc1ccccc1-c1nccc(NCc2cccnc2)n1	-17.5% [at 2.29 µM]	
CCCn1c(=O)c2c(ncn2C)n(CCC)c1=O	3.38%	

From PubChem BioAssay AID1851 (National Center for Advancing Translational Sciences (NCATS), 2009)
